# Test results reported in the supplement of paper PMC10849652.
# About 7,900 targets were measured; listed, in parts, are those with a hit and a random draw of the rest. About 0.6% of all pairs of compound and target were hits. Values without a mark were called inactive.
# Key:
# Assay in all cases: log2 fold change, soluble protein after heating vs DMSO (PISA); higher = thermal stabilisation; K562 cells, 10 uM, 30 min; active = over 0.2 and 3.5 SD of the protein, either way, in both replicates (recomputed)
# [1] = compound: CS(=O)(=O)c1ccc(-c2cnc(N)c(C(=O)Nc3ccccc3)n2)cc1
# Summary of the method: (§1)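 Soluble protein was defined as the supernatant after 21,000xg for 90 min. It came from K562 cells at 2×10^6 cells/mL given 10 μM compound for 30 min, heated in aliquots for 3 min across 48°C-58°C, pooled, and extracted in PBS with 0.5% NP-40 at 4°C, and was quantified by TMTpro 16plex LC-MS/MS with equalised channel sums. Thermal stability against control samples, from duplicates, is reported as log2 fold change.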
# crizotinib = compound: C[C@@H](Oc1cc(-c2cnn(C3CCNCC3)c2)cnc1N)c1c(Cl)ccc(F)c1Cl [crizotinib]
# Summary of the method: as §1
# [2] = compound: C[C@@H]1COCCN1C2=NC(=NC(=C2)C3(CC3)S(=O)(=O)C)C4=C5C=CNC5=CC=C4
# Summary of the method: as §1
# [3] = compound: C[C@H](C1=CC=C(C=C1)C(=O)NC2=C3C=CNC3=NC=C2)N
# Summary of the method: as §1
# duvelisib = compound: C[C@H](Nc1ncnc2nc[nH]c12)c1cc2cccc(Cl)c2c(=O)n1-c1ccccc1 [duvelisib]
# Summary of the method: as §1
# gandotinib = compound: Cc1cc(Nc2cc(CN3CCOCC3)c3nc(C)c(Cc4ccc(Cl)cc4F)n3n2)n[nH]1 [gandotinib]
# Summary of the method: as §1
# tozasertib = compound: Cc1cc(Nc2cc(N3CCN(C)CC3)nc(Sc3ccc(NC(=O)C4CC4)cc3)n2)n[nH]1 [tozasertib]
# Summary of the method: as §1
# [4] = compound: Cc1cc(SCc2sc(-c3ccc(C(F)(F)F)cc3)nc2C)ccc1OCC(=O)O
# Summary of the method: as §1
# doramapimod = compound: Cc1ccc(-n2nc(C(C)(C)C)cc2NC(=O)Nc2ccc(OCCN3CCOCC3)c3ccccc23)cc1 [doramapimod]
# Summary of the method: as §1
# ispinesib = compound: Cc1ccc(C(=O)N(CCCN)[C@@H](c2nc3cc(Cl)ccc3c(=O)n2Cc2ccccc2)C(C)C)cc1 [ispinesib]
# Summary of the method: as §1
# bafetinib = compound: Cc1ccc(NC(=O)c2ccc(CN3CC[C@H](N(C)C)C3)c(C(F)(F)F)c2)cc1Nc1nccc(-c2cncnc2)n1 [bafetinib]
# Summary of the method: as §1
# [5] = compound: Cc1cccc(CC(=O)N2CCc3c2ccc(-c2cn(C)c4ncnc(N)c24)c3F)n1
# Summary of the method: as §1
# nilotinib = compound: Cc1cn(-c2cc(NC(=O)c3ccc(C)c(Nc4nccc(-c5cccnc5)n4)c3)cc(C(F)(F)F)c2)cn1 [nilotinib]
# Summary of the method: as §1
# [6] = compound: Cc1nc(Nc2n[nH]c3c2CN(C(=O)N[C@H](CN(C)C)c2ccccc2)C3(C)C)c2sccc2n1
# Summary of the method: as §1
# dasatinib = compound: Cc1nc(Nc2ncc(C(=O)Nc3c(C)cccc3Cl)s2)cc(N2CCN(CCO)CC2)n1 [dasatinib]
# Summary of the method: as §1
# [7] = compound: Cc1ncc(-c2ccnc(Nc3ccc(S(C)(=O)=O)cc3)n2)n1C(C)C
# Summary of the method: as §1
# [8] = compound: Cn1cc(-c2ccc3c(c2)CCN3C(=O)Cc2cccc(C(F)(F)F)c2)c2c(N)ncnc21
# Summary of the method: as §1
# [9] = compound: Cn1cc(-c2ccc3nnc(C(F)(F)c4ccc5ncccc5c4)n3n2)cn1
# Summary of the method: as §1
# tipifarnib = compound: Cn1cncc1[C@@](N)(c1ccc(Cl)cc1)c1ccc2c(c1)c(-c1cccc(Cl)c1)cc(=O)n2C [tipifarnib]
# Summary of the method: as §1
# mubritinib = compound: FC(F)(F)c1ccc(/C=C/c2nc(COc3ccc(CCCCn4ccnn4)cc3)co2)cc1 [mubritinib]
# Summary of the method: as §1
# Chain of UniProt Q9UJX6 (Q9UJX6 whole entry, looked up): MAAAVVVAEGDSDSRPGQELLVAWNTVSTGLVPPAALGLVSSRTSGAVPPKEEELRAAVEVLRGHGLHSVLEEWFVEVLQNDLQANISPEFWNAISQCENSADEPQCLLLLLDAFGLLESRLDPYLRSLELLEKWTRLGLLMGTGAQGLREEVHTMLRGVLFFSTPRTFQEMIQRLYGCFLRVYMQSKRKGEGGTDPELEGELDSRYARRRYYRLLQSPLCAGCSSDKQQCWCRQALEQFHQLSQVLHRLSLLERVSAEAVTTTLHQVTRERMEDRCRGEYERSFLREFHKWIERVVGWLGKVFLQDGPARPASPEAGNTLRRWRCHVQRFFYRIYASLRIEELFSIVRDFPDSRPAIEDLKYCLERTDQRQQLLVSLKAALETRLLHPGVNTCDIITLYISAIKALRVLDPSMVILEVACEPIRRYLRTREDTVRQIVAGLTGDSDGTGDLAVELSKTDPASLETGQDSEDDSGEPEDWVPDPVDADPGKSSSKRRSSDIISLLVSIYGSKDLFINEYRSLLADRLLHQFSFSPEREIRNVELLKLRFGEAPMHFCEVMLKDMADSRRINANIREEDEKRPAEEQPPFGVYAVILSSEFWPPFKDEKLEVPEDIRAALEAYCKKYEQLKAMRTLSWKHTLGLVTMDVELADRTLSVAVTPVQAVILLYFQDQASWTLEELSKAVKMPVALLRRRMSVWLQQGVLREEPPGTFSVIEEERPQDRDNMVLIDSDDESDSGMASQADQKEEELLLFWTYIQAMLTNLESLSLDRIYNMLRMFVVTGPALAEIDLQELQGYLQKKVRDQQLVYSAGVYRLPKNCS
# Chain of UniProt P49748 (P49748 whole entry, looked up): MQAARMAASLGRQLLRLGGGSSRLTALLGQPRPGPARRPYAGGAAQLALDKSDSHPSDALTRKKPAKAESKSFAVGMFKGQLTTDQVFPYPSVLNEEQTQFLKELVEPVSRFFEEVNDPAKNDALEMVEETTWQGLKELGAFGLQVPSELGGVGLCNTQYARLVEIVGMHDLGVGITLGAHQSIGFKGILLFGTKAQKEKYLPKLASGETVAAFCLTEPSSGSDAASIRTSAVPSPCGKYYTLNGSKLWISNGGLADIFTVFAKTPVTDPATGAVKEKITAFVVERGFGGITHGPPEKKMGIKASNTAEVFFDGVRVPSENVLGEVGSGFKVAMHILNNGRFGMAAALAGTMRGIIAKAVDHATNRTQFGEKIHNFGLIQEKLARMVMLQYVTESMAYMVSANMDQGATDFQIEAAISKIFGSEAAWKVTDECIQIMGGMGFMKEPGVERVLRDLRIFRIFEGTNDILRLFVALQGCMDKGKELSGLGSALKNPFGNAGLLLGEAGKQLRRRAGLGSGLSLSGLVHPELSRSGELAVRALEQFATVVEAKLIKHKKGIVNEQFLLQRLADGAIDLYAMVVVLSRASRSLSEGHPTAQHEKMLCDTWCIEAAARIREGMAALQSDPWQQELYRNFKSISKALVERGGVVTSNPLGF
# Chain of UniProt O75882 (O75882 whole entry, looked up): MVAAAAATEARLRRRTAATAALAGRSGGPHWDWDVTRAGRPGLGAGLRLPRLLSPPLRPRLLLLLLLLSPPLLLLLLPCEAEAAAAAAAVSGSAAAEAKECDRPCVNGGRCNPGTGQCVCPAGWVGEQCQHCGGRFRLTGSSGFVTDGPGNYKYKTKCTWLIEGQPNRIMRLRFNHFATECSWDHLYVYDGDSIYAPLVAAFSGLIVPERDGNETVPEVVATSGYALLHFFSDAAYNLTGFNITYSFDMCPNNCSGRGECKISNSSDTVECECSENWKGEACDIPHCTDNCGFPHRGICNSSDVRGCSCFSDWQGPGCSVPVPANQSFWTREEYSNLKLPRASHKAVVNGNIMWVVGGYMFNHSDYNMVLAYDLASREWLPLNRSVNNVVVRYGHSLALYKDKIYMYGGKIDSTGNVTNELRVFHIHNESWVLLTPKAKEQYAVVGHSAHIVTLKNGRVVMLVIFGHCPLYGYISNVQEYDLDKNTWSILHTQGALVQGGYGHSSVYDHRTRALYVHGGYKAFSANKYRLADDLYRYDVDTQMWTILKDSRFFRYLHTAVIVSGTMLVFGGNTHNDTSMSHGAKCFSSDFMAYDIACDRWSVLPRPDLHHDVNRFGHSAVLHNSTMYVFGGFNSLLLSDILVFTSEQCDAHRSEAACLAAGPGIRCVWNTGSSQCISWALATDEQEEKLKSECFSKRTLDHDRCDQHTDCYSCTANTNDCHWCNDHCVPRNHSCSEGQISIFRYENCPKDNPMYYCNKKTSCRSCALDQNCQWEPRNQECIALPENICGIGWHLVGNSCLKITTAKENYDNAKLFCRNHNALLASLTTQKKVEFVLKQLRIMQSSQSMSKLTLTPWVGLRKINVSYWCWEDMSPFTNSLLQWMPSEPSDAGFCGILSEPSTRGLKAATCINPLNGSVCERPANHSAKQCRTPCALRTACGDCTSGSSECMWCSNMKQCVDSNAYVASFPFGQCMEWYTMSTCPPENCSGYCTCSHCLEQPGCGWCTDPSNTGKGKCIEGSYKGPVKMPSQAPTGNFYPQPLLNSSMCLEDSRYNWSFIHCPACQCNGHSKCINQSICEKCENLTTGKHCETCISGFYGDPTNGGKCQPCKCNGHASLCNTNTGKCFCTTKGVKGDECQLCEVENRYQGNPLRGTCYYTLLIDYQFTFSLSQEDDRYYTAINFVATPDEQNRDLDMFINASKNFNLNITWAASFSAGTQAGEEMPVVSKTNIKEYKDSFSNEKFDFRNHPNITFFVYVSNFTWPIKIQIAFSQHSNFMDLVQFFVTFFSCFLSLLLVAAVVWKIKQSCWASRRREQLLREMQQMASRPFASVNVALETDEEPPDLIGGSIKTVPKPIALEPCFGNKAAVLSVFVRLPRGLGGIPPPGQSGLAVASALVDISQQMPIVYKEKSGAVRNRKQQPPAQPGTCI
# Chain of UniProt Q07960 (Q07960 whole entry, looked up): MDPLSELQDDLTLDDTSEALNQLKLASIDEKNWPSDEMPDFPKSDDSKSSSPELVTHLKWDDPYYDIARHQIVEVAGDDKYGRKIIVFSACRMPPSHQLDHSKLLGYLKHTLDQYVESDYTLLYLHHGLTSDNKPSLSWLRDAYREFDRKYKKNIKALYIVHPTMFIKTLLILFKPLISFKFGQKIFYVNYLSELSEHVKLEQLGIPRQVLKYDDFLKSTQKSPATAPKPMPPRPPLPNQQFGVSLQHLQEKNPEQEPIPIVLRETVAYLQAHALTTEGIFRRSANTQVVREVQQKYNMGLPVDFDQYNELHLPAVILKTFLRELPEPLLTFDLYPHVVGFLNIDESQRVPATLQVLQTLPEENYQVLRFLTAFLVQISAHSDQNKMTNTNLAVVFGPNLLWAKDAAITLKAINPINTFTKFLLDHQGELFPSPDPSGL
# Chain of UniProt Q8N2F6 (Q8N2F6 whole entry, looked up): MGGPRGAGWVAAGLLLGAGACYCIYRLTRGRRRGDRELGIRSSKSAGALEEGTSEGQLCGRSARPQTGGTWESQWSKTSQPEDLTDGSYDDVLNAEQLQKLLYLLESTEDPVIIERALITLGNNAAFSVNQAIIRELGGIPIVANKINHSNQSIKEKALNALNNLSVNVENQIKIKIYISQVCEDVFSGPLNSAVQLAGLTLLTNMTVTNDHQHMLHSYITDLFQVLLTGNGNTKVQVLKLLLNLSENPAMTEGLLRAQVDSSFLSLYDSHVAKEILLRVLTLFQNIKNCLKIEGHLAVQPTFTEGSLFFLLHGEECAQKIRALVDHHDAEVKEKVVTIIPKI
# Chain of UniProt Q10589 (Q10589 whole entry, looked up): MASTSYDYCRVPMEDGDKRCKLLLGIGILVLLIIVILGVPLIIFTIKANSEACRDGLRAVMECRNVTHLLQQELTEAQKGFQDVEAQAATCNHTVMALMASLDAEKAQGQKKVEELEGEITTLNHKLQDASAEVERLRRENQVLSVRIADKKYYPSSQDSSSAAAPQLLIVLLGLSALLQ
# Chain of UniProt P24666 (P24666 whole entry, looked up): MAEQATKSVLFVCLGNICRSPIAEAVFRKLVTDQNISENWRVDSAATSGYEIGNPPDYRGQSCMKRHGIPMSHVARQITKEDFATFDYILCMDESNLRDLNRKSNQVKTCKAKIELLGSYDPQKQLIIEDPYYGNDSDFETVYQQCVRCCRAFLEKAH
# Chain of UniProt P31939 (P31939 whole entry, looked up): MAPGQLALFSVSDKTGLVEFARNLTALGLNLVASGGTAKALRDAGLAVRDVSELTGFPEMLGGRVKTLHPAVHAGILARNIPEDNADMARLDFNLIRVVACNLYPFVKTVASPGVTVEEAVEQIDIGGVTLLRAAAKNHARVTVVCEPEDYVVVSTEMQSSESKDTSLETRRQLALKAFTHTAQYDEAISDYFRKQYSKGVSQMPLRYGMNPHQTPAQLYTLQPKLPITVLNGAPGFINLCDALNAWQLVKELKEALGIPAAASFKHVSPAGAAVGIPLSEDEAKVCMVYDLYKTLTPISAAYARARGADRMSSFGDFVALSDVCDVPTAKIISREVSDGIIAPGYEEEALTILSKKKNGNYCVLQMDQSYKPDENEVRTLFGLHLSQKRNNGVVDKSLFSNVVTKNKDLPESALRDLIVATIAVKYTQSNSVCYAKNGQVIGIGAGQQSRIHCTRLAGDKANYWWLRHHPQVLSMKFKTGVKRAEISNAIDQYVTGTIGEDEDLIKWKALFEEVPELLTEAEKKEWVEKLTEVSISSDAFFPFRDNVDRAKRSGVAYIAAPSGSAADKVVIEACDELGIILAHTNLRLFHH
# Chain of UniProt P53367 (P53367 whole entry, looked up): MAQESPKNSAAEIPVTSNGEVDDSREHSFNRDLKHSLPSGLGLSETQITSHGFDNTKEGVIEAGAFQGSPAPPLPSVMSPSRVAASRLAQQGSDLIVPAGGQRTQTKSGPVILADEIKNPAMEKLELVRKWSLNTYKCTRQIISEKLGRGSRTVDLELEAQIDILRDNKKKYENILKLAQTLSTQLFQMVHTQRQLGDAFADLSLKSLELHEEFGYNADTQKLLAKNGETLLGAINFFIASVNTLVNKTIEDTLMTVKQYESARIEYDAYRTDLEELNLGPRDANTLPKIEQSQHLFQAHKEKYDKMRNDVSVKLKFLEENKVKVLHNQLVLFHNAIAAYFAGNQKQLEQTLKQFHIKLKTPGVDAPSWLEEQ
Target,log2 fold change [1],log2 fold change (crizotinib),log2 fold change [2],log2 fold change [3],log2 fold change (duvelisib),log2 fold change (gandotinib),log2 fold change (tozasertib),log2 fold change [4],log2 fold change (doramapimod),log2 fold change (ispinesib),log2 fold change (bafetinib),log2 fold change [5],log2 fold change (nilotinib),log2 fold change [6],log2 fold change (dasatinib),log2 fold change [7],log2 fold change [8],log2 fold change [9],log2 fold change (tipifarnib),log2 fold change (mubritinib)
BYSL (UniProt Q13895),-0.003,-0.049,0,0.05,-0.041,-0.012,0.1,0.135,0.037,-0.094,0.118,0.034,-0.131,0.163,-0.082,0.064,-0.05,-0.003,-0.063,0.062
AARS2 (UniProt Q5JTZ9),0.017,-0.04,0.138,-0.03,0.053,-0.058,-0.039,0.036,0.026,-0.223 (active),-0.07,0.011,-0.085,-0.047,-0.184,-0.036,0.052,0.05,-0.063,-0.143
ARHGAP1 (UniProt Q07960),0.011,0.154,0.038,-0.003,0.057,0.011,0.046,0,-0.039,0.235 (active),0.001,0.016,-0.019,-0.056,-0.101,0.007,-0.025,-0.008,-0.069,0.01
ACADVL isoform 3 (UniProt P49748),0.042,0.021,0.078,-0.058,0.081,-0.01,0.003,-0.005,-0.065,-0.01,-0.093,0,0.032,0.02,-0.016,-0.007,0.022,0.026,-0.01,0.071
BST2 (UniProt Q10589),-0.023,0.066,0.006,-0.055,-0.004,-0.016,-0.009,-0.074,0.023,-0.078,0.061,-0.009,0.048,-0.059,-0.016,-0.096,-0.052,0.029,0.036,-0.015
AKR1C2 (UniProt P52895),0.005,-0.029,-0.159,0.219,-0.076,0.089,-0.045,0.098,-0.036,0.077,0.103,-0.111,0.029,-0.057,-0.012,0.028,-0.07,0.223,0.271,-0.06
ARMC10 (UniProt Q8N2F6),0.002,-0.04,0.016,0.006,0.033,-0.09,0.065,0.108,0.018,0.027,0.046,0.015,-0.063,-0.034,-0.125,-0.012,-0.052,-0.115,0.001,-0.096
ATIC (UniProt P31939),0.108,0.092,0.101,-0.083,0.023,0.066,0.018,-0.015,-0.029,0.096,0.067,0.058,0.158,-0.033,0.022,-0.006,0.104,0.048,-0.047,0.206 (active)
ANAPC2 (UniProt Q9UJX6),-0.025,-0.084,0.034,0.035,0.027,-0.044,0.012,0.028,0.022,-0.02,-0.048,0.024,-0.004,-0.053,-0.04,0.003,-0.005,-0.036,-0.005,0.049
ATRN (UniProt O75882),-0.049,0.01,0.116,0.087,-0.028,-0.002,-0.003,0.071,-0.238,–,-0.006,0.004,0.027,-0.055,-0.047,0,0.097,–,0.048,-0.027
ARFIP1 isoform 2 (UniProt P53367),-0.03,-0.266,0.047,–,0.11,-0.112,–,0.081,0.087,–,-0.281,-0.195,-0.147,-0.049,-0.316,-0.013,–,–,-0.024,-0.004
APAF1 (UniProt O14727),-0.045,0.045,0.115,-0.061,0.268,0.047,–,0.119,0.006,-0.181,–,0.042,-0.058,-0.015,-0.121,-0.268,-0.122,-0.016,-0.152,-0.032
ACOX3 (UniProt O15254),-0.006,-0.091,0.016,0.065,–,–,-0.018,–,0.14,–,0.053,–,0.159,-0.028,–,0.107,-0.009,–,0.272,-0.241
AFG1L (UniProt Q8WV93),-0.04,-0.027,0.074,0.001,0.078,–,-0.147,-0.019,0.002,-0.253,-0.041,–,-0.061,-0.048,-0.023,0.043,0.077,0.109,0.19,0.031
ATR (UniProt Q13535),0.063,-0.021,–,0.022,0.004,-0.09,-0.038,0.026,-0.123,0.004,-0.036,-0.028,-0.07,0.036,-0.123,-0.054,0.012,0.039,-0.022,-0.013
ADD3 isoform 2 (UniProt Q9UEY8),-0.032,0.028,0.101,-0.248,0.049,-0.211,0.047,0.089,-0.074,0.036,–,0.05,–,–,-0.116,–,0.152,-0.026,-0.067,-0.007
ACP1 (UniProt P24666),0.077,-0.063,-0.033,0.165,0.021,-0.083,0.108,0.324,0.141,–,0.041,0.013,0.078,-0.071,-0.129,-0.01,0.037,–,0.037,0.035
